Hits are enriched below; roughly 1.4% of the tested compounds scored in any of these assays.
CCHF vOTU inh-1: blocks the CCHF virus ovarian tumor domain protease. CCHFV vOTU protease, Pep-AMC fluorescence. inhibition, % at 11.5 µM. 0.55% of 370,000 active. AID 651958; also: 0% = vehicle wells with enzyme and 100% = no enzyme wells
PriA SSB inh: K. pneumoniae PriA-SSBct interaction inhibition; AlphaScreen SSBct-PriA binding, biotinylated peptide; inhibition, % at 33 µM; AID 1272365; 0.6% of 430,000 active; in the data active = inhibition mostly above about 37%, no sharp cut-off; inactive = mostly below about 20%;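 also: plate controls were negative control peptide for no effect and reference peptide for full effect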
Sa RN4220 lethal: S. aureus RN4220 growth inhibition; OD600, 16 h; 0.33% of 330,000 active; inhibition, % (no concentration beside the values); in the data active = inhibition above about 85%;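 also: plate controls were untreated cells for no effect and reference antibiotic for full effect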
ugtP null kill: growth inhibition of S. aureus ugtP deletion strain. S. aureus RN4220 ugtP deletion, OD600 growth, 16 h. growth inhibition, % (no concentration beside the values). 0.54% of 330,000 active. AID 1259309; in the data active = growth inhibition above about 68%;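 also: plate controls were untreated wells for no effect and antibiotic for full effect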
Mtb hypoxia inh: Mtb hypoxia fluorescent reporter inhibition; M. tuberculosis hypoxia-regulated fluorescent reporter, fluorescence; fluorescence inhibition, % (test concentration not listed); 0.1% of 300,000 active; in the data active = fluorescence inhibition mostly above about 23%, no sharp cut-off; inactive = mostly below about 17%
CCHF vOTU inh-2: CCHFV vOTU protease inhibition, confirmation. shares compounds with CCHF vOTU inh-1. Recombinant CCHFV vOTU, Pep-AMC fluorescence. inhibition, % at 11.5 µM. 17% of 1,900 active
An asterisk follows results filed as active; / = not tested or not shown. Rule as the data show it, unless noted: active = inhibition above about 30%; inactive = the rest.

SMILES	CCHF vOTU inh-1	PriA SSB inh	Sa RN4220 lethal	ugtP null kill	Mtb hypoxia inh	CCHF vOTU inh-2
Cn1c(=O)oc2ccc(S(=O)(=O)NC3CCN(c4nccs4)CC3)cc21	/	-4.0	/	/	/	/
CC1CCN(c2ccc(C=Nn3nnnc3N)cc2[N+](=O)[O-])CC1	/	2.0	1.6	-4.8	9.0	/
CC(=O)Nc1cc(-c2ccccc2N(C)C)cn2c(-c3cccc(C(F)(F)F)c3)cnc12	33.6*	/	/	/	/	-2.4
COc1cc(C=NNC(=O)CC(=O)NCCc2ccccc2)ccc1O	/	-14.1	1.1	-3.5	10.6	/
CCCCC[C@H](C)N1C[C@H](COCc2ccccc2)Oc2cc(N3CC[C@@H](N(C)C)C3)ccc2S1(=O)=O	36.7*	/	/	/	/	3.2
COc1cc(/C=C(\C#N)c2nc3ccccc3o2)ccc1O	32.6*	-6.4	10.2	4.3	13.9	6.9
CC(=O)c1ccc(NC(=S)Nc2cccc3cnccc23)cc1	39.0*	7.8	5.7	10.8	3.6	81.5*
O=C(CSc1cccc2cccnc12)NC(c1ccccc1)c1ccccc1	/	16.5	/	/	/	/
O=C(N/N=C\c1ccccc1)c1ccc(C(=O)N/N=C\c2ccccc2)cc1	/	-21.0	/	/	/	/
Cn1nnc2c(N3CCN(C(=O)c4c(F)cccc4F)CC3)ncnc21	/	-2.0	/	/	/	/
O=C(Cc1ccccc1Cl)N1CCC(CSC2=NCCS2)CC1	/	2.0	/	/	/	/
OC(c1ccccc1)(c1ccccc1)C1CCN(CCCOc2ccc(OC(F)(F)F)cc2)CC1	30.7*	/	/	/	/	-0.6
O=S(=O)(CCC(F)(F)F)N1CCSC(c2ccccc2Cl)CC1 (centres undefined)	/	-3.0	/	/	/	/
CC(C)CC(COCc1cccc(C(F)(F)F)c1)N1CCN(C(=O)c2cccc(C(F)(F)F)c2)CCC1=O (centres undefined)	30.2*	-10.4	3.5	-2.5	-2.6	25.9
COc1ccc(/C=N/N=C2/NC(=O)C(CC(=O)O)S2)cc1OCc1ccc(Cl)cc1 (centres undefined)	30.9*	/	/	/	/	-0.8
Cn1nc(C(=O)N2CCC(n3c(=O)[nH]c4ccc(F)cc4c3=O)CC2)c2ccccc21	/	-9.0	/	/	/	/
Cc1nn(-c2ccccc2)c(N2CCCC2)c1/C=N/Nc1ccc(S(N)(=O)=O)cc1[N+](=O)[O-]	2.9	/	/	/	/	/
Oc1ccccc1CNc1cccc2cccnc12	52.0*	20.1	-2.8	3.4	2.6	90.8*
CC(=O)c1ccc(NC(=O)c2ccn(C)n2)cc1	/	7.0	/	/	/	/
CC(=O)c1c(C)[nH]c(C(=O)OCC(=O)Nc2ccc([N+](=O)[O-])cc2Cl)c1C	-4.3	-1.3	-1.2	-0.3	5.6	/
CCOc1ccc(/C(O)=C2\C(=O)C(=O)N(CCN(C)C)C2c2cccc(OC)c2OC)cc1Cl (centres undefined)	29.7*	/	2.3	3.2	/	-9.1
CCC(=O)Nc1c(C#N)c2nc3ccccc3nc2n1-c1ccc(C)cc1	-52.1	17.3	5.7	5.5	5.3	/
COc1ccc(CCNC(=O)CSc2nnc(-c3cccn(C)c3=O)n2C)cc1OC	/	-9.0	/	/	/	/
Cc1ccc(S(=O)(=O)N/N=C2/CC(c3ccccc3)Oc3ccccc32)cc1[N+](=O)[O-] (centres undefined)	38.5*	/	/	/	/	10.2
Nn1cnnc1N/N=C/c1ccc(Cl)c([N+](=O)[O-])c1	99.2*	/	/	/	/	10.5
O=C(Cn1ncc2c3ccccc3n(Cc3ccc(F)cc3)c2c1=O)N1CCN(c2ncccn2)CC1	34.0*	2.2	2.3	1.2	-1.7	-18.5
CCCCCc1cc(=O)oc2c(C(CCN3CCCC(C)C3)c3cc(OC)c(OC)c(OC)c3)c(OC)cc(OC)c12 (centres undefined)	/	13.2	-3.1	-9.8	10.3	/
Cc1cc(NN=Cc2ccccc2O)nc(-c2ccccc2O)n1	/	-4.9	-1.8	-15.1	5.9	/
Clc1ccc(C(c2ccc(Cl)cc2)n2cc[n+](CC(OCc3ccc(Cl)cc3Cl)c3ccc(Cl)cc3Cl)c2)cc1 (centres undefined)	40.9*	9.6	100.4*	100.1*	/	25.2
COc1ccc2noc3c2c1C(=O)c1ccccc1-3	63.5*	35.7	/	/	/	103.8*

Bioassay records (PubChem)
